# PubChem BioAssay (NCI)
# The panel holds about 83,000 compounds, 20% with a hit somewhere; the sample as a whole holds those more often.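 96-well plates, one dose, 48 hours. Percent growth reported; active if below 10.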 Unmarked numbers belong to inactive results. Calls of active or inactive are those of the source.
# Key:
# Test in all cases: NCI-60 one-dose screen, 48 h (100 = growth as untreated, 0 = no growth, -100 = all killed)
# Conditions in all cases: 10 µM
# NCI-H23 lung = test system: NCI-H23 lung
# NCI-H226 lung = test system: NCI-H226 lung
# NCI-H322M lung = test system: NCI-H322M lung
# HOP-62 NSCLC = test system: HOP-62 NSCLC
# NCI-H460 lung = test system: NCI-H460 lung
# HOP-92 NSCLC = test system: HOP-92 NSCLC
# NCI-H522 lung = test system: NCI-H522 lung
# A549/ATCC NSCLC = test system: A549/ATCC NSCLC
# 786-0 renal = test system: 786-0 renal
# COLO 205 colon = test system: COLO 205 colon
Compound,growth (NCI-H23 lung),growth (NCI-H226 lung),growth (NCI-H322M lung),growth (HOP-62 NSCLC),growth (NCI-H460 lung),growth (HOP-92 NSCLC),growth (NCI-H522 lung),growth (A549/ATCC NSCLC),growth (786-0 renal),growth (COLO 205 colon)
c1ccc(COCC[P+](c2ccccc2)(c2ccccc2)c2ccccc2)cc1,-10.1% (active),28.5%,10.4%,22.1%,3.37% (active),-29.9% (active),-9.64% (active),8.47% (active),16.9%,-41.2% (active)
C[C@H](NC(=O)[C@@H]1CSSC[C@@H](NC(=O)Cc2nc3ccccc3cc2O)C(=O)NCC(=O)N1C)c1ccccc1,106%,104%,105%,90.2%,94.2%,116%,88.3%,90.5%,114%,89.7%
COc1ccccc1Cn1cc2c(c1-c1ccccc1)CCc1cnoc1-2,36.9%,59.9%,35.1%,34.7%,10.7%,53.1%,42.1%,46.6%,33.5%,19.6%
N#Cc1ncc(-c2cc(F)ccc2F)c(NC2CCCCCC2)n1,89.9%,92.6%,73.6%,65.9%,48.5%,65.2%,68%,78%,97.6%,100%
O=C(CCCC(=O)N/N=C/c1cc(Cl)ccc1O)N/N=C\c1cc(Cl)ccc1O,38.4%,40.7%,23.7%,24.1%,10.2%,24.4%,18.3%,29.5%,24.8%,16.3%
COC(=O)[C@]12CC[C@@H](C)[C@H](C)[C@@H]1C1=CC[C@@H]3[C@@]4(C)C[C@@H](O)[C@H](O)[C@@](C)(CO)[C@@H]4[C@H](O)C[C@@]3(C)[C@]1(C)CC2,-50% (active),-42.8% (active),-29% (active),-59.5% (active),-72.5% (active),-56% (active),-78.9% (active),-62.3% (active),-65.1% (active),-87.5% (active)
N#C/C(=C\N1C(=O)/C(=C/c2cccc([N+](=O)[O-])c2)SC1=S)c1nc2ccccc2s1,68.9%,77.2%,92.9%,73.1%,94.7%,8.99% (active),57.8%,70%,88.3%,101%
Cc1cc(Cl)ccc1Nc1nc(C(F)(F)F)ccc1C(=O)N/N=C/c1ccccc1Cl,16.9%,-12.4% (active),9.54% (active),-6.31% (active),5.74% (active),-1.9% (active),-2.69% (active),13.5%,-40.1% (active),4.36% (active)
COc1ccc(/C(CS(=O)(=O)c2ccccc2)=N\O)cc1,105%,89.1%,108%,109%,109%,109%,97.3%,92.1%,104%,114%
Cc1cc(C(C)(C)CC(C)(C)C)ccc1OCCOCC[N+](C)(C)Cc1ccccc1,-20% (active),-18% (active),20.6%,-83.5% (active),-72.2% (active),-72.5% (active),-50.1% (active),36.7%,-19.4% (active),-81.6% (active)
COCCNCC(O)Cn1c2ccc(Cl)cc2c2cc(Cl)ccc21 (stereo not given),-36.8% (active),43.1%,-20.1% (active),17%,5.55% (active),135%,-62.8% (active),-10.2% (active),21.9%,-67.9% (active)
CCc1c(C(=O)NCc2c(O)ccc3cccc(O)c23)[nH]c(C)c1C(C)=O,23.4%,52.7%,69.5%,59%,43.4%,32.8%,11.4%,27.3%,60.9%,69.5%
CS(=O)(=O)Nc1ccc(Nc2c3ccccc3nc3cc(Cl)ccc23)cc1,42.7%,-4.26% (active),50.6%,25%,8.44% (active),-10.7% (active),16.2%,9.01% (active),19.6%,43.1%
NC1CCC(Nc2nc(NCc3ccc(-c4cccs4)nc3)c3ncn(C4CCCC4)c3n2)CC1 (stereo not given),-33.8% (active),-9.23% (active),19%,-2.05% (active),3.28% (active),-13% (active),-52.6% (active),4.31% (active),0.15% (active),-51.4% (active)
COc1ccc(Nc2ccnc(N3CCN(c4ccnc5cc(Cl)ccc45)CC3)n2)cc1,9.35% (active),1.67% (active),14.4%,16.5%,4.6% (active),-21.9% (active),-17.9% (active),7.39% (active),7.79% (active),-7.2% (active)
Cc1ccc(Cl)cc1Nc1nc(C(F)(F)F)ccc1C(=O)N/N=C/c1c(Cl)cccc1Cl,6.65% (active),-40.5% (active),17.8%,7.32% (active),-0.639% (active),-31% (active),-16.7% (active),-9.23% (active),-32.6% (active),-51.5% (active)
CCCCn1c(=O)[nH]c2c(c1=O)C(c1ccc(Cl)cc1)c1c([nH]c(=O)n(CCCC)c1=O)N2,90%,96.3%,91.6%,90.4%,106%,90.4%,83.3%,87.8%,93.4%,105%
N#CN1CC[C@H](C(=O)Nc2ncc(-c3ccncc3)s2)C1,-22% (active),-9.42% (active),11.1%,-7.49% (active),3.58% (active),-0.157% (active),-37.8% (active),-32.4% (active),5.77% (active),-55.4% (active)
COc1cc(/C=C2\C(=O)Nc3cc(C)c(O)cc32)cc(OC)c1OC,65.2%,79.8%,80%,85.7%,40%,63.6%,41.6%,50.1%,70.1%,69.1%
O=C(O)c1ccccc1C(=O)c1cccc2c(F)cccc12,102%,97.4%,108%,105%,115%,83%,103%,96.9%,104%,102%
C[C@]12CC[C@H]3[C@@H](CCC4=CC(=O)CC[C@@]43C)[C@@H]1CC[C@@H]2c1csc(N)n1,36.2%,60.1%,110%,70.2%,42.4%,65.4%,63.1%,60.7%,68.1%,25.6%
Cc1ccc(C)c(S(=O)(=O)NC2c3ccccc3Oc3ccccc32)c1,98%,90.3%,88.3%,96.1%,105%,59.6%,31.6%,96.7%,88%,99.2%
Cn1cnc([N+](=O)[O-])c1/C=C1\Oc2ccc(Cl)cc2C1=O,93.9%,94.8%,91%,93.5%,99.4%,94%,52.8%,98.4%,91.9%,100%
O=C(COCc1c(-c2ccccc2)no[n+]1[O-])Nc1nc(-c2ccc(Cl)cc2)cs1,93.6%,90.4%,104%,96.5%,106%,86.8%,81.1%,105%,120%,113%
C=CCNC(=S)NN,98.2%,106%,82.4%,81.2%,99%,84.6%,91.6%,69.6%,98.4%,107%
COc1cc(-c2nc3ccccc3[nH]2)ccc1OCc1nnc(-c2ccc(Br)cc2)o1,95.8%,121%,88.8%,106%,82.2%,92.6%,93.9%,90.2%,90.2%,91.2%
Cc1ccc2c(c1)-c1cc(C)nn1-c1ccc(C#N)cc1O2,78.2%,75.4%,81.5%,51.6%,60.5%,69.1%,15.2%,51.6%,86.4%,66.3%
